Drawing on the antibiotic and cytotoxicity screens of Wong et al. (2023), this text covers cytotoxicity call for 43 compounds.

Structures are written as SMILES. The whole screen tested about 39,000 compounds, of which about 1,500 (3.8%) were called active. The full list was thinned out, with actives kept by preference.

For the experiment, the system named is HSkMC (human skeletal muscle cells). The experiment is described as follows: cytotoxicity call (relative viability < 0.9). The note with it: 10 µM.
Turning to `CC(C)(C)[S@](=O)N1Cc2cc(C(=O)N[C@@H]3CCN(Cc4ccccc4)C3)nc(-c3cccc(-c4cccnc4)c3)c2[C@@H]1CCO`, the cytotoxicity call was “inactive”.

In the case of `CC(C)NC(=O)N(C)C[C@@H]1Oc2ccc(NS(=O)(=O)c3ccccc3)cc2CC(=O)N([C@@H](C)CO)C[C@@H]1C`, the cytotoxicity call is “inactive”.

With `C[C@@H]1CN([C@@H](C)CO)C(=O)Cc2cc(NC(=O)Nc3ccccc3)ccc2O[C@@H]1CN(C)Cc1ccc(C(F)(F)F)cc1`, the cytotoxicity call was “active”.

Consider `COc1ccc2c3c([nH]c2c1)[C@H](CO)N(CC1CCCCC1)C[C@]13CCN(CC1)C(=O)NC1CCCC1`, for which the cytotoxicity call is “active”.

In the case of `C=CCC[C@H](Cc1ccc(F)cc1)C(=O)O[C@H](CNC(=O)[C@@H](CC=C)CC(=O)N(CCO)Cc1ccccc1)c1ccccc1`, the cytotoxicity call is “inactive”.

`C[C@@H]1CN([C@@H](C)CO)C(=O)c2c(c3ccccc3n2C)-c2ccccc2CO[C@@H]1CN(C)C(=O)c1cc(Cl)cc(Cl)c1`: the cytotoxicity call was “inactive”.

On to `C[C@H](CO)N1C[C@H](C)[C@@H](CN(C)C(=O)Nc2cccc3ccccc23)OCCCC[C@H](C)Oc2ccc(NC(=O)C3CCCCC3)cc2C1=O`, for which the cytotoxicity call was “inactive”.

Turning to `C[C@H]1CN([C@@H](C)CO)S(=O)(=O)c2ccc(Br)cc2O[C@H]1CN(C)C(=O)CCN1CCCCC1`, the cytotoxicity call was “inactive”.

As to `Cc1noc(C)c1NC(=O)N(C)C[C@@H]1OCCCC[C@@H](C)Oc2ccc(NC(=O)Cc3ccccc3)cc2C(=O)N([C@H](C)CO)C[C@H]1C`, the cytotoxicity call is “inactive”.

On to `COc1cc2nc(N3CCCN(Cc4ccccc4)CC3)nc(NC3CCN(Cc4ccccc4)CC3)c2cc1OC`, for which the cytotoxicity call was “inactive”.

On to `C[C@H](CO)N1C[C@H](C)[C@H](CN(C)Cc2ccc(Oc3ccccc3)cc2)Oc2ccc(NC(=O)Cc3cn(C)c4ccccc34)cc2C1=O`, for which the cytotoxicity call is “active”.

As for `Cc1ccc(S(=O)(=O)N(C)C[C@H]2Oc3ccc(NC(=O)CCCN(C)C)cc3CC(=O)N([C@H](C)CO)C[C@@H]2C)cc1`, the cytotoxicity call was “inactive”.

`COc1ccc(NC(=O)Nc2cccc3c2O[C@@H](CN(C)Cc2ccc(C(F)(F)F)cc2)[C@H](C)CN([C@H](C)CO)C3=O)cc1`: the cytotoxicity call was “inactive”.

Regarding `C[C@@H]1CN([C@@H](C)CO)C(=O)c2cc(NC(=O)Nc3ccc(F)cc3)ccc2O[C@H]1CN(C)Cc1ccc(Cl)c(Cl)c1`, the cytotoxicity call is “inactive”.

As to `C[C@@H]1CN([C@@H](C)CO)C(=O)c2cc(NS(=O)(=O)c3ccc(F)cc3)ccc2O[C@@H](C)CCCCO[C@H]1CN(C)Cc1ccc(C(=O)O)cc1`, the cytotoxicity call was “inactive”.

Regarding `C[C@@H]1CC[C@@]2(OC1)O[C@H]1C[C@H]3[C@H]4C[C@@H](O)[C@H]5C[C@@H](O[C@@H]6O[C@H](CO)[C@H](O[C@@H]7O[C@H](CO)[C@@H](O)[C@H](O[C@@H]8OC[C@@H](O)[C@H](O)[C@H]8O)[C@H]7O[C@@H]7O[C@H](CO)[C@@H](O[C@@H]8O[C@H](CO)[C@@H](O)[C@H](O)[C@H]8O)[C@H](O)[C@H]7O)[C@H](O)[C@H]6O)[C@H](O)C[C@]5(C)[C@@H]4CC[C@]3(C)[C@H]1[C@@H]2C`, the cytotoxicity call was “active”.

Regarding `COc1ccc(NC(=O)N(C)C[C@@H]2OCCCC[C@@H](C)Oc3ccc(NC(=O)c4ccccc4)cc3C(=O)N([C@@H](C)CO)C[C@H]2C)cc1`, the cytotoxicity call is “inactive”.

On to `C[C@@H]1CCCCO[C@H](CN(C)Cc2ccc3c(c2)OCO3)[C@@H](C)CN([C@H](C)CO)C(=O)c2cc(NS(=O)(=O)c3ccccc3)ccc2O1`, for which the cytotoxicity call was “inactive”.

In the case of `Cc1ccc(S(=O)(=O)Nc2ccc3c(c2)C(=O)N([C@@H](C)CO)C[C@H](C)[C@H](CN(C)Cc2ccc(C(=O)O)cc2)OCCCC[C@H](C)O3)cc1`, the cytotoxicity call was “inactive”.

For `C[C@@H]1CCCCO[C@@H](CN(C)C(=O)Nc2ccc(F)cc2)[C@@H](C)CN([C@@H](C)CO)C(=O)c2cc(NC(=O)Cc3ccccc3)ccc2O1`, the cytotoxicity call is “inactive”.

Take `CC(C)(Sc1cc(C(C)(C)C)c(O)c(C(C)(C)C)c1)Sc1cc(C(C)(C)C)c(OCC(=O)O)c(C(C)(C)C)c1`: the cytotoxicity call is “active”.

As to `O=C(C[C@@H]1CC[C@H](NC(=O)CN2CCOCC2)[C@@H](CO)O1)NCc1cccc(F)c1`, the cytotoxicity call was “inactive”.

Regarding `C[C@H](CO)N1C[C@H](C)[C@H](CN(C)Cc2ccc(C(F)(F)F)cc2)Oc2ccc(NC(=O)Nc3ccc4c(c3)OCO4)cc2C1=O`, the cytotoxicity call is “inactive”.

As for `Cc1noc(C)c1NC(=O)Nc1ccc2c(c1)C(=O)N([C@H](C)CO)C[C@@H](C)[C@@H](CN(C)Cc1ccc(Cl)c(Cl)c1)OCCCC[C@H](C)O2`, the cytotoxicity call was “active”.

On to `COc1ccc(NC(=O)Nc2ccc3c(c2)C(=O)N([C@H](C)CO)C[C@H](C)[C@H](CN(C)S(=O)(=O)c2cn(C)cn2)O3)cc1`, for which the cytotoxicity call was “inactive”.

With `C[C@H](CO)N1C[C@H](C)[C@@H](CN(C)S(=O)(=O)c2ccc(Oc3ccccc3)cc2)OCc2cnnn2CCCC1=O`, the cytotoxicity call was “inactive”.

For the compound `C[C@@H]1CN([C@@H](C)CO)C(=O)c2cccc(NS(=O)(=O)c3cn(C)cn3)c2O[C@@H]1CN(C)S(=O)(=O)c1ccccc1`, the cytotoxicity call is “inactive”.

As for `COc1ccc(S(=O)(=O)N2C[C@@H](O)COC[C@@H]3O[C@@H](CC(=O)NCCCN4CCOCC4)CC[C@H]32)cc1`, the cytotoxicity call is “inactive”.

For the compound `COc1ccc2c3c([nH]c2c1)[C@@H](CO)N(C[C@]13CCN(CC1)Cc1ccccc1OC)C(=O)Nc1ccc(cc1)F`, the cytotoxicity call is “inactive”.

`CN1CCN(S(C)(=O)=O)CC1`: the cytotoxicity call is “inactive”.

Regarding `CO[C@H]1CN(C)C(=O)c2cc(NC(=O)Nc3cccc(Cl)c3)ccc2OC[C@H](C)N(C(=O)Nc2c(C)noc2C)C[C@H]1C`, the cytotoxicity call was “inactive”.

Take `Cc1ccc(S(=O)(=O)Nc2ccc3c(c2)C(=O)N([C@H](C)CO)C[C@H](C)[C@H](CN(C)Cc2ccc(C(F)(F)F)cc2)OCCCC[C@H](C)O3)cc1`: the cytotoxicity call was “active”.

Consider `C[C@H]1CN([C@@H](C)CO)C(=O)c2cccc(NS(=O)(=O)c3ccc(Cl)cc3)c2O[C@H]1CN(C)C(=O)Nc1ccc(C(F)(F)F)cc1`, for which the cytotoxicity call was “active”.

Consider `COc1ccc(NC(=O)Nc2cccc3c2O[C@H](CN(C)Cc2ccc(Oc4ccccc4)cc2)[C@H](C)CN([C@H](C)CO)C3=O)cc1`, for which the cytotoxicity call is “inactive”.

In the case of `C[C@H]1O[C@@H](O[C@H]2[C@@H](O)C[C@H](O[C@H]3[C@@H](O)C[C@H](O[C@H]4CC[C@@]5(C)[C@H](CC[C@@H]6[C@@H]5C[C@@H](O)[C@]5(C)[C@@H](C7=CC(=O)OC7)CC[C@]65O)C4)O[C@@H]3C)O[C@@H]2C)C[C@H](O)[C@@H]1O`, the cytotoxicity call is “active”.

On to `C[C@@H]1CCCCO[C@@H](CN(C)CC2CC2)[C@H](C)CN([C@H](C)CO)C(=O)c2cc(NC(=O)Nc3cccc4ccccc34)ccc2O1`, for which the cytotoxicity call was “inactive”.

On to `C[C@@H]1CN([C@@H](C)CO)C(=O)c2cccc(NC(=O)Nc3cccc4ccccc34)c2O[C@@H]1CN(C)S(=O)(=O)c1ccc(Cl)cc1`, for which the cytotoxicity call is “inactive”.

Turning to `C[C@@H]1CN([C@H](C)CO)C(=O)Cc2cc(NC(=O)Cn3cnnn3)ccc2O[C@H]1CN(C)S(=O)(=O)c1cccs1`, the cytotoxicity call was “inactive”.

Turning to `COc1ccc(NC(=O)Nc2ccc3c(c2)C(=O)N([C@@H](C)CO)C[C@H](C)[C@H](CN(C)C(=O)NC2CCCCC2)OCCCC[C@H](C)O3)cc1`, the cytotoxicity call was “inactive”.

For `CC1(C)[C@@H](OC(=O)CCC(=O)O)CC[C@]2(C)[C@H]3C(=O)C=C4[C@@H]5C[C@@](C)(C(=O)O)CC[C@]5(C)CC[C@@]4(C)[C@]3(C)CC[C@@H]12`, the cytotoxicity call was “inactive”.

Regarding `Cc1[nH]c(=O)[nH]c(=O)c1S(=O)(=O)N1CCN(c2ccccc2)CC1`, the cytotoxicity call is “inactive”.

As to `C[C@@H]1CN([C@@H](C)CO)C(=O)Cc2cc(NC(=O)Nc3ccc(C(F)(F)F)cc3)ccc2O[C@H]1CN(C)C(=O)NC1CCCCC1`, the cytotoxicity call is “inactive”.

As for `COc1ccc2c3c([nH]c2c1)[C@H](CO)N(C[C@]13CN(C1)S(=O)(=O)C)C(=O)C1CCOCC1`, the cytotoxicity call is “inactive”.
